Reference: the supplement of paper PMC11732987, “Enantioselective OTUD7B fragment discovery through chemoproteomics screening and high-throughput optimisation” (Communications Chemistry, 2025)

What was measured:
Test in all cases: log2 ratio of Biotin-Ahx-Ub-VS probe labelling (fragment/DMSO); higher = less target engagement (more negative = stronger competition), active = hit call of the paper (q ≤ 0.05, log2 ratio ≤ -1)
Conditions in all cases: compound concentration: 200 uM; treatment time: 3 h
USP34 = USP34 (UniProt Q70CQ2)
Outline: (§1)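 The table lists average log2 ratios of fragment over vehicle, from an unpaired t-test on global-median-normalised Spectronaut label-free quantities. Proteins with ≥2 unique peptides were used. Samples were HEK293T lysate (495 µg) treated in triplicate with fragment at 200 µM or vehicle for 3 h, then with Biotin-Ahx-Ub-VS (0.5 µM final) for 1 h, with labelled DUBs NeutrAvidin-enriched and run by diaPASEF LC-MS/MS.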

USP36 = biological target: T1, USP36 (UniProt Q9P275)
T1 sequence (whole entry): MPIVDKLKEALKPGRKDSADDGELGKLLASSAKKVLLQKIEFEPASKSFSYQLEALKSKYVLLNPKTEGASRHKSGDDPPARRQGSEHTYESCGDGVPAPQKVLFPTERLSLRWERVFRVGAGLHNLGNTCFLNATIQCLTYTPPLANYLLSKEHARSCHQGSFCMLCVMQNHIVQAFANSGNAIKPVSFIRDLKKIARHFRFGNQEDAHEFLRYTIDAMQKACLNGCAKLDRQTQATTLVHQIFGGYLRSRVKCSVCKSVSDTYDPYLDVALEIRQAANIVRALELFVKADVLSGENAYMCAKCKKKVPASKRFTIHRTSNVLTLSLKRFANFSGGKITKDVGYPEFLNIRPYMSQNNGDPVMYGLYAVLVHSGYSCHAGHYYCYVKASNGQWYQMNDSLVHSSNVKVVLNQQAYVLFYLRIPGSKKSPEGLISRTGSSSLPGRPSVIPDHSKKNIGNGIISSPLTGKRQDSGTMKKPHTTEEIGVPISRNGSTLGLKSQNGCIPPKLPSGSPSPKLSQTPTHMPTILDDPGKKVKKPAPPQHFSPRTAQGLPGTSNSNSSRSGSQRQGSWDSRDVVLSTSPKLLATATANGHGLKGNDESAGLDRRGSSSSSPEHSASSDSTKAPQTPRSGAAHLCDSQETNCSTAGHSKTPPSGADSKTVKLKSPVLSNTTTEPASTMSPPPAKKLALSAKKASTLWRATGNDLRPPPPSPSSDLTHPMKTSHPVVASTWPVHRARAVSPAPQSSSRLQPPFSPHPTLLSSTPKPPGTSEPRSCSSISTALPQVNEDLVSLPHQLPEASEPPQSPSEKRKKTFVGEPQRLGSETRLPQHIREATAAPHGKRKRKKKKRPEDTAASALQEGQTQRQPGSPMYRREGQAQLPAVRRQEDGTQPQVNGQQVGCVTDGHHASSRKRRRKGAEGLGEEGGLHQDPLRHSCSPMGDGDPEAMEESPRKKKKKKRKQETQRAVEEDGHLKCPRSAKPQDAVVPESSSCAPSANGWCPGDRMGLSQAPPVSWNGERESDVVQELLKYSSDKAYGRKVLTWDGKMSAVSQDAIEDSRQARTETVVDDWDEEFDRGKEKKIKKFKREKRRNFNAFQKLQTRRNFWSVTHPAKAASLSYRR
Outline: as §1

USP38 = biological target: T2, USP38 (UniProt Q8NB14)
T2 sequence (whole entry): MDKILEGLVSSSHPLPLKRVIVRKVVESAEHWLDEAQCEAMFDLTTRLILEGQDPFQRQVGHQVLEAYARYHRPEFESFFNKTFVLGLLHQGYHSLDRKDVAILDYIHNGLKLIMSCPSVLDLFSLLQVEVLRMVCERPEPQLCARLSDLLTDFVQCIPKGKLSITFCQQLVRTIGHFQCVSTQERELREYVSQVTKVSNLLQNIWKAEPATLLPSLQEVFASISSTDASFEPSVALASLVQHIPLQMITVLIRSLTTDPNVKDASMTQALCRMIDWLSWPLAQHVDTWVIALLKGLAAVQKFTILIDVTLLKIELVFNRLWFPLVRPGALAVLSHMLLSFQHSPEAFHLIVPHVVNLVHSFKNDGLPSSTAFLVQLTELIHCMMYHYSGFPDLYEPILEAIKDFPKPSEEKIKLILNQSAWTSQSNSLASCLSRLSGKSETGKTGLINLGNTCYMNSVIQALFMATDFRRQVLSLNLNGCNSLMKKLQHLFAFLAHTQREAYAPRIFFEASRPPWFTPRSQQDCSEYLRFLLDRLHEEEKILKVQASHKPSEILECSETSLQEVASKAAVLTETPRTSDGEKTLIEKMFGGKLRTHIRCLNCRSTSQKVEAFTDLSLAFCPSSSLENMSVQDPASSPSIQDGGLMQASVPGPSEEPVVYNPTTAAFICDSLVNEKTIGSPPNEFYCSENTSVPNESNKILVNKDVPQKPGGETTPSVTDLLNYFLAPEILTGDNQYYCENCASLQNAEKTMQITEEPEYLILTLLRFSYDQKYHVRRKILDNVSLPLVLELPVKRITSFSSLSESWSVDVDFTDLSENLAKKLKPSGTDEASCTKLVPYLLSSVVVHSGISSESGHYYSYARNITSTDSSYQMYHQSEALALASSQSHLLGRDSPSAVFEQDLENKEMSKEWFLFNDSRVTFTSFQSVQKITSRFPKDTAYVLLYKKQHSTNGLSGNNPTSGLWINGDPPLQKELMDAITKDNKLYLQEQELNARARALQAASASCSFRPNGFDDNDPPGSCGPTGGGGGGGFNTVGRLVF
Outline: as §1

USP39 = biological target: T3, USP39 (UniProt Q53GS9)
T3 sequence (whole entry): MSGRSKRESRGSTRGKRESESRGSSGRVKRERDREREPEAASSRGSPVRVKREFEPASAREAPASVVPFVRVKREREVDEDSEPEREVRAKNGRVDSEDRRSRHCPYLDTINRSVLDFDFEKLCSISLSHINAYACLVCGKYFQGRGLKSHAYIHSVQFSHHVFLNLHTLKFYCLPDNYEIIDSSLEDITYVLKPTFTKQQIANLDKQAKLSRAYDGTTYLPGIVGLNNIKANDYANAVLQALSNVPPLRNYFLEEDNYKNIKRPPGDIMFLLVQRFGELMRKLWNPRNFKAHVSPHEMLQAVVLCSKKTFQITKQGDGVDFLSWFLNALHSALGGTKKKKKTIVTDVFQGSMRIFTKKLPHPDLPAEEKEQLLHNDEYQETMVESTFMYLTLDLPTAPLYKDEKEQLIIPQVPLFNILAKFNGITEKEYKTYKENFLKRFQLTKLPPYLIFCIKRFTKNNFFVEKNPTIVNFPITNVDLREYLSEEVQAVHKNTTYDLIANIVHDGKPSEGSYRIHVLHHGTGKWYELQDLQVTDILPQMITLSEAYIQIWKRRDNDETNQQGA
Outline: as §1

USP4 = biological target: T4, USP4 (UniProt Q13107)
T4 sequence (whole entry): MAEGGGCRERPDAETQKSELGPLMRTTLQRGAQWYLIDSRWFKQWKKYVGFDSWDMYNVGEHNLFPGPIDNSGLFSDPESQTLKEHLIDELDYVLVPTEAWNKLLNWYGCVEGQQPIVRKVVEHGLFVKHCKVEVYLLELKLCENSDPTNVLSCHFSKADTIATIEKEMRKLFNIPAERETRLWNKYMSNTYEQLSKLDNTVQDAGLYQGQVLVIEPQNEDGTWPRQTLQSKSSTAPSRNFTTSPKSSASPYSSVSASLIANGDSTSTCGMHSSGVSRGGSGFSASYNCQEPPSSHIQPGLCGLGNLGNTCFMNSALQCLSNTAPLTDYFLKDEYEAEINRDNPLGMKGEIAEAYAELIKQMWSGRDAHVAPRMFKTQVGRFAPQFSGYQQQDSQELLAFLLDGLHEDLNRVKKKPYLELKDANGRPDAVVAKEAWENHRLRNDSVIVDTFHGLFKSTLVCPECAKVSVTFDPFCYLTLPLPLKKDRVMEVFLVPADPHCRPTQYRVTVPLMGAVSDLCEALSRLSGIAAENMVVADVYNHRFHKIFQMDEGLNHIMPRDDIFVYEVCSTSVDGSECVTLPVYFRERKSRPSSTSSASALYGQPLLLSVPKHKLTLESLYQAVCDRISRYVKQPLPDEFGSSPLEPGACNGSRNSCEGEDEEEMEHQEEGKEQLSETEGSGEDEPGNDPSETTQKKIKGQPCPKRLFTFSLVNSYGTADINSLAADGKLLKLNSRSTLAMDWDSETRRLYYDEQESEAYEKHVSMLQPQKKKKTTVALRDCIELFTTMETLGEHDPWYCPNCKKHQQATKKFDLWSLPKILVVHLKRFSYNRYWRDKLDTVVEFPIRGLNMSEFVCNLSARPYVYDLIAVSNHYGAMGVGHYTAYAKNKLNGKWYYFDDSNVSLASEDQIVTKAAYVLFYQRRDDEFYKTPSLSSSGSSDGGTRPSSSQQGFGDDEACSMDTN
Outline: as §1

Measured: log2 ratio of Biotin-Ahx-Ub-VS probe labelling

USP34, sequence (Q70CQ2 whole entry, the tested form may be a part): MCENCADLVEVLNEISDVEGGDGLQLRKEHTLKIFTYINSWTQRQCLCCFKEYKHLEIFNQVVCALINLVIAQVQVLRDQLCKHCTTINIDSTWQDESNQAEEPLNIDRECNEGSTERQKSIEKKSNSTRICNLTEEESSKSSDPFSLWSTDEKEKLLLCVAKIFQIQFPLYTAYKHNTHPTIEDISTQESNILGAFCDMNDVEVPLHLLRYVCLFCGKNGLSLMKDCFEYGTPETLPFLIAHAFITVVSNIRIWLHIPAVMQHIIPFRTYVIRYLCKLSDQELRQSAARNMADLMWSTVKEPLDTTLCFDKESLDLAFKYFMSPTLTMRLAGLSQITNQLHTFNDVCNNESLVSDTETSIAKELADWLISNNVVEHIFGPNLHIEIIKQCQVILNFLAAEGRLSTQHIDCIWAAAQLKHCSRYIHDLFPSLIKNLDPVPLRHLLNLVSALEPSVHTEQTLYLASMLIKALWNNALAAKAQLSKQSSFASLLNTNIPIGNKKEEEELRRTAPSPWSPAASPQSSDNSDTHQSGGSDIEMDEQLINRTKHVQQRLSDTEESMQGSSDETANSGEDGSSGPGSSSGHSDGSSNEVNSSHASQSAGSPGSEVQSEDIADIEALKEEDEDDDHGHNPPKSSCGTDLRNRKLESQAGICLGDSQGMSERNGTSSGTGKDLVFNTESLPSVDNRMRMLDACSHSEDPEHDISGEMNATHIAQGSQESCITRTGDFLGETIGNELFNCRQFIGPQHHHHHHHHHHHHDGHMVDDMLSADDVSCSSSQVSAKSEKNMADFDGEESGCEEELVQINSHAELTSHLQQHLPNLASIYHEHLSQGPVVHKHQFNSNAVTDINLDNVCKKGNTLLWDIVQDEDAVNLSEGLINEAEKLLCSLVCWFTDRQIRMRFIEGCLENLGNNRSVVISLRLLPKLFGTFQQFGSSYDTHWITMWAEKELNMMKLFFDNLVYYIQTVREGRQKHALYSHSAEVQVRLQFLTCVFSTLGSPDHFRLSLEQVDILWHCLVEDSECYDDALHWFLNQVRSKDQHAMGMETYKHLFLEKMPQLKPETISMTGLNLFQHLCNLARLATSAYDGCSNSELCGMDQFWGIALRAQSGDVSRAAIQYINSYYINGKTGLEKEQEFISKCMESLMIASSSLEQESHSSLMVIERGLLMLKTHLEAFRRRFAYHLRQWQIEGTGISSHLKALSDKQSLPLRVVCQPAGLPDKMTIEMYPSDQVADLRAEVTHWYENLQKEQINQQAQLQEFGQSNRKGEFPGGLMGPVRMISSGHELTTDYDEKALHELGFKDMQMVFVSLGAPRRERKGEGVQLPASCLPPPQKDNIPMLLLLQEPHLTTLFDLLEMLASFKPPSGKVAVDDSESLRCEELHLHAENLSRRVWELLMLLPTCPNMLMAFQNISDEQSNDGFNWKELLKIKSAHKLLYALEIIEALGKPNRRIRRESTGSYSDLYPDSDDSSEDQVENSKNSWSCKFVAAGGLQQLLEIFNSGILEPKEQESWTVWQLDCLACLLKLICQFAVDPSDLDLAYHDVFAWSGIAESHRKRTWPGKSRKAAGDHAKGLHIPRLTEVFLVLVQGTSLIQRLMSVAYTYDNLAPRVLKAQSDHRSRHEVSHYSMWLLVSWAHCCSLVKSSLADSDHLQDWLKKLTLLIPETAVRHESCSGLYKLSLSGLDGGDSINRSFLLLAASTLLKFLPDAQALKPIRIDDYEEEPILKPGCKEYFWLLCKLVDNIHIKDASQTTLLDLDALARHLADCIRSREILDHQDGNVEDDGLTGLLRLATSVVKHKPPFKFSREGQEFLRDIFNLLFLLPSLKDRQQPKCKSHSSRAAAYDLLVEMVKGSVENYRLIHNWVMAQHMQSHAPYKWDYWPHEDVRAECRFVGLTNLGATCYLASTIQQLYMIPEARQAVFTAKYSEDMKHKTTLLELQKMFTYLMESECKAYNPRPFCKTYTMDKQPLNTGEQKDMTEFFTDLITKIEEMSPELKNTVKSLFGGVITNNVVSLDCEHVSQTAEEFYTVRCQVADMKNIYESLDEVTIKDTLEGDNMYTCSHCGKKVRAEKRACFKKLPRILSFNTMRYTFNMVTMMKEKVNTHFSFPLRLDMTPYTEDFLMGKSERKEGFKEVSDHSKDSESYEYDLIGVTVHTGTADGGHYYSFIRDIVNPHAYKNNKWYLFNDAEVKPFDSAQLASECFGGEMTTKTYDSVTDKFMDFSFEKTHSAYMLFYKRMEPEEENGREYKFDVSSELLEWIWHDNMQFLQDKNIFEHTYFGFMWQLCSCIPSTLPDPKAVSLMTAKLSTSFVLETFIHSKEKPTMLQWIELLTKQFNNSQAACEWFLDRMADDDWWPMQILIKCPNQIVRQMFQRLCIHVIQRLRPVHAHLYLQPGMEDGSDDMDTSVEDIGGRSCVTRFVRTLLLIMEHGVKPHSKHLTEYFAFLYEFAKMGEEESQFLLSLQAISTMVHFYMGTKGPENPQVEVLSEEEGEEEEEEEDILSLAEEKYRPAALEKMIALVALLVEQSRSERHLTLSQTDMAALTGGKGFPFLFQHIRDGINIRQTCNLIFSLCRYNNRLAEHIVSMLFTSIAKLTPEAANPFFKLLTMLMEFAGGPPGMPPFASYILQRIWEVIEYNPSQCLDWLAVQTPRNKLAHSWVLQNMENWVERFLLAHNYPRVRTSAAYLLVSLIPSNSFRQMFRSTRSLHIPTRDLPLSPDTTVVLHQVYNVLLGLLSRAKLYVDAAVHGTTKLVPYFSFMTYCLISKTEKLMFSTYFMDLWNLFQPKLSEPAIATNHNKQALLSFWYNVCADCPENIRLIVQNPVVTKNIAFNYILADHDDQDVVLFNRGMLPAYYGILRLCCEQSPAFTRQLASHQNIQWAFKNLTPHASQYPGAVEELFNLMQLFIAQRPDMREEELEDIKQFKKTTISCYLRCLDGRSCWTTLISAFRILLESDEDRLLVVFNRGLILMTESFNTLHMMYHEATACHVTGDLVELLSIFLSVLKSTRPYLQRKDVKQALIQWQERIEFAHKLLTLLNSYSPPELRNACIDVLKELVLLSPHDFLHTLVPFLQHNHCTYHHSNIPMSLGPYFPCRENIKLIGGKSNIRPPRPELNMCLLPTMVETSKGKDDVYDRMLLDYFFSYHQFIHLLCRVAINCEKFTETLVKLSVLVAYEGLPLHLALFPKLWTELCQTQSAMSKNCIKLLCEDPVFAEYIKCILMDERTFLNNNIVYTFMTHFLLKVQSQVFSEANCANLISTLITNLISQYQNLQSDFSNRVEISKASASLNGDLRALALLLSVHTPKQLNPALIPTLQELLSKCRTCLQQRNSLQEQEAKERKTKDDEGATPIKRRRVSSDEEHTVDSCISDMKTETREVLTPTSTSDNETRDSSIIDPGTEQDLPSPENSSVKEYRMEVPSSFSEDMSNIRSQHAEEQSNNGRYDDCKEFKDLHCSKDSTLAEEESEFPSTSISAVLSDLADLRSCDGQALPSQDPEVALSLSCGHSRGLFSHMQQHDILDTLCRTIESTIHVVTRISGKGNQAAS

Cl.O=C(CCl)N1CCN(Cc2ccccc2)CC1
inactive: USP34 -0.191 | USP36 0.0546 | USP38 -0.0649 | USP39 0.144 | USP4 -0.121
